± gives the standard deviation of the averaged measurements. The full ranking holds about 25,000 sequences; the median of “ln(normalized median fluorescence intensity)” is about 7.9, and the highest 2% start at about 11. For the sample, the highest values were picked, then their nearest neighbours and some sequences at random.
Test system: PfAP2-I AP2 domain 3 (GST-tagged)
Experiment: gcPBM binding intensity (ln(normalized median fluorescence intensity)); higher = stronger DNA binding
How it was run: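 Binding of GST-tagged P. falciparum DNA-binding domains, expressed in E. coli and used at about 25 μg on average, was carried out for 1 h in 1× PBS containing 1% milk, 0.2 mg/ml BSA, 0.5% salmon testes DNA and 0.03% Triton X-100. The target was an Agilent 4 × 180k array of primer-extended double-stranded 36-bp intergenic genomic probes plus negative controls, read with Alexa488 anti-GST antibody at 488 nm. Binding intensity is the highest Masliner-normalised natural-log median intensity across replicate spots of either probe orientation.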

Sequence | gcPBM binding intensity (ln)
AAAGCACCCAGGCACACACACAAAGGAAAAGAAAAA [CACACA_site232] | 7.95 ± 0.49
ATGTAGAAGTAATGCACACATATGTATATATATATA [CACACA_site2494] | 10.9 ± 0.63
TTTTTTTCATAAGAAGCACACAAAAAATGATAGAGA [CACACA_site8401] | 8.29 ± 0.4
AAAAAAAAAAAAAAAAAAAGAAAAGAAAATAGGGTT [GTGCAC_negctrl_site421] | 8.96 ± 0.22
TATAAATAGATATATACACACTTGTGCAGAATATTA [CACACA_site7112] | 9.37 ± 0.099
GGTTATATATTTTTTGCACACCAAAAAAGAGAATAT [CACACA_site2731] | 9.56 ± 0.14
AATCTAATATAATGCACACATAAAAAAAAATCAAAC [CACACA_site3633] | 11.1 ± 0.94
GTATTATATATATAGGTGCATATATATATATAAATA [GTGCAC_site9787] | 10.6 ± 0.33
AATTTTTTTCTCCAAGTGCATTAGAACATTAACGTA [GTGCAC_site9413] | 10.9 ± 0.53
AATAGTAAAAATCACTGTACGTTTATTTTTAAAATG [XGTACX_site1035] | 7.79 ± 0.28
TATATATTATATAAGAGTACATATAATTATAGTTTT [XGTACX_site5039] | 7.71 ± 0.52
GCCCCCAAATTATGTGTGCACTTTATATTCCTGAGA [GTGCAC_site9474] | 10.4 ± 0.23
ATAAAAATAAAAAGTGTGCACACAAAAATATATATA [GTGCAC_site9931] | 9.96 ± 0.33
TGTGTATATCGATAAAGTACATTTGAAAAGTGACTT [XGTACX_site6957] | 7.62 ± 0.51
TTTGTTATATTTAATACACACATATTATAAACCCAT [CACACA_site3716] | 7.95 ± 0.59
TACTTCATATAATTAGCACACAATAATTTCTCATTT [CACACA_site2872] | 8.31 ± 0.45
GATATATAATATAATACACACATTTTATGAATGTAA [CACACA_site24] | 7.66 ± 0.32
AGAAAGGATATAAGCGTAGCTATATCATAAAAAATG [GTGCAC_negctrl_site332] | 7.58 ± 0.74
CTATTATCGGTTCCTACACACAAATATATATGTCTA [CACACA_site3579] | 8.1 ± 0.57
TACCTTTTTTGTTTTATGCACACCATATAACCAAGG [CACACA_site30] | 10.3 ± 0.33
TATGTGTGACAAAATTGTACGGTCTCTTTATTTTGT [XGTACX_site2679] | 7.72 ± 0.54
ATATTGCTTATTTGATGTACGAATACACTAGTATTA [XGTACX_site4536] | 7.79 ± 0.64
TAAACAAATAAATATTGTACATTTTTTCCTTTTAAT [XGTACX_site5594] | 7.38 ± 0.39
ACCCATTTGATAATAATGCACACCACATATATTTAT [CACACA_site3061] | 11 ± 0.63

Sequence | gcPBM binding intensity (ln)
GCTGAAAGGATAAAGGTGCATATTTTTTAAAAAATT [GTGCAC_site9487] | 10.4 ± 0.28
AATCATTTATTGATGGTGCAATATACCATCTAATGA [GTGCAC_site9440] | 11.4 ± 0.76
AGTTTCTATTTAGTGTGTACTTAAGAAAAATATCTC [XGTACX_site82] | 7.88 ± 0.4
TTATTTTTGTTTTGAAGTACAAAAAAATATATTCTT [XGTACX_site6416] | 7.63 ± 0.34
TCTCCACCTCTCTTGGTGCGTTATACCCTCGAGGCT | 11.3 ± 0.54
AATATGAAATATATTACACACATTTATATGTTGAAA [CACACA_site1427] | 7.59 ± 0.39
ATACTAACATTTTTTTGTACATATAACTATAAAATA [XGTACX_site1033] | 8.09 ± 0.47
AAATATAATATATGCACACATACATACATATATATA [CACACA_site104] | 9.41 ± 0.3
TACATATTTAAATACTGTACTCAAAAGAATTGTGCA [XGTACX_site2250] | 8.11 ± 0.11
TATATATATATAATTGTGCACATAATTTTAAACCAA | 11.1 ± 0.13
GTTAGGATAGATTAGACATGCACATAAATGCACTTC [TGCATGCA_site561] | 11.1 ± 0.34
TTATATAAAGAATGTACACACAGAAATGCACAGACA [CACACA_site5288] | 9.43 ± 0.29
ATCATTTTTAATAAATGTACAAGTTTTAAAAAAAAA [XGTACX_site7340] | 7.7 ± 0.6
TTTATGCACGCGTGCACACACATATGAAAAAAGGTA [CACACA_site3315] | 10.9 ± 0.72
AAAAAAAAAAAAAAAGTGCACTGAAAATATATTGAA [GTGCAC_site9395] | 11 ± 0.2
ATATATAAATATATTTGTACATATAATATGTATTAT [XGTACX_site8820] | 7.75 ± 0.47
TTTTAAGGTGTGAAGGTGCAAAAAGGTAAATAGGAA | 11.2 ± 0.56
AATATAACTTTTTGCACACTTAATTTTTTTTTTTAA [CACACA_site3365] | 9.79 ± 0.11
TGTATATATTTGTGCACACCAAAGTTTGATTTTATT [CACACA_site1860] | 10.9 ± 0.099
ATAATAATATTATTTTGTACATATGTGCTTATTTAT [XGTACX_site5540] | 8.375 ± 0.035
TGCATAAATTTATGCACACATAAAAAAAAAAAAAAA [CACACA_site2923] | 10 ± 0.64
ATTAAATTAAAATAATGTACTTAATACTTTTGCTTA [XGTACX_site8404] | 7.39 ± 0.39
TTTTTTATTTAAAGTAGTACTTTTTAGAAAACAAAA [XGTACX_site6759] | 7.68 ± 0.29
TTTTTTTTTTTCGGGGGTACTAATATATTATTAATA [XGTACX_site7809] | 10.8 ± 0.47

Sequence | gcPBM binding intensity (ln)
ATATATATATATAATGCACACATTATAAATTATGTA [CACACA_site5802] | 11.1 ± 0.26
TATGTTGTTTATTTAGTGCATATTTAAATATTATAA [GTGCAC_site9601] | 10.16 ± 0.078
TGTGTCCATTGAACAGTGCAATAAAAACTTTTACAT | 11.2 ± 0.59
ATATATATATATATATGTACATATTATTATTTTGAT [XGTACX_site4752] | 9.22 ± 0.49
TTATCGGTATAATATAGTACATATAGATATATAATA [XGTACX_site1440] | 7.7 ± 0.39
ATATATGTACAAATTGTGCGCAATAATTTTGTCTTT | 9.06 ± 0.33
TAATATAATCTGAGTGCACACAAATAAATAAACATA [CACACA_site8032] | 10.5 ± 0.14
AAAAATACAATTTTCTTGCACTTTGTTGCATTGTAA | 9.79 ± 0.32
CCTTTTGGATGAAAGTGTACAGGTGAGAAAAATTCC [XGTACX_site3358] | 8.07 ± 0.54
CATATAAAAATGTGCACACACACACCGATATATATT [CACACA_site4940] | 9.59 ± 0.17
ACACATATGACAAATAGTACATAAATATATAAATAT [XGTACX_site7141] | 7.79 ± 0.28
CTATTTCAATTTAGTGCACACATTTTAATTTATAAG [CACACA_site2040] | 11.4 ± 0.49
TAAACGTTAGTATGTGTGCACATTAGTAATTTAAAA | 9.65 ± 0.3
AATAGCAATTTGGGGTGTACACACACCTTATTTAAA [XGTACX_site2234] | 8.04 ± 0.23
ACAAAAAAAATAAGCACACATATATATATATATATA [CACACA_site816] | 9.38 ± 0.36
AGAAAAATAAACAAATGTACAAATTATTACTATATA [XGTACX_site1087] | 7.63 ± 0.34
ATATATATTATCATTGTGCACTTATTTATATACCTT | 11.1 ± 0.15
TAAATTAAAAAAAAAAACAAAAAAAAAGCAACAAAA [CACACA_negctrl_site1318] | 7.67 ± 0.57
ATTAATAAAAAATTTTAAAAAATAAATAAAATAAAA [TGCATGCA_negctrl_site113] | 7.58 ± 0.42
TTTGGGTATACACATACATGCATGTCCTTATATATA [TGCATGCA_site84] | 7.86 ± 0.63
CTTAATAAGAATAAATGTACAAGGGATAAAAAATTT [XGTACX_site3213] | 8.02 ± 0.73
AATGCACTATTTAAAAGTACACATAAGAAAAGCATA [XGTACX_site1739] | 9.24 ± 0.28
ATACACACTCAAAAAAGTACTTAACTACATGAATTG [XGTACX_site6366] | 7.79 ± 0.55
AAAAAAAAAAGAAACACACACATATAGATTTATAAC [CACACA_site6927] | 7.69 ± 0.69

Sequence | gcPBM binding intensity (ln)
TGCAGTCTGGAGAAAAGTACATAGTATCTGGTAGCT [XGTACX_site2547] | 7.87 ± 0.66
TATATAATATATATAGTGCATAAGTTCAAAAGAATA [GTGCAC_site9805] | 9.95 ± 0.16
TGTGAAAATTATGGGGCATGCAATACTTTAAAAATA [TGCATGCA_site653] | 7.98 ± 0.72
AAGGATATAACATACACACACACACGGATATAAATA [CACACA_site7867] | 7.91 ± 0.6
TTTTTTTCTCACAATCGTACATAAATACATATATAT [XGTACX_site3150] | 8.12 ± 0.54
AATATAAACCCAAACACACACATATATATATATATA [CACACA_site268] | 9.4 ± 0.37
TAACTTAATATTAATGCACACAATTTATATATATAT [CACACA_site3903] | 11.3 ± 0.38
TTTCCAATTAGTTTTGCATGTTGAAAAAATGTTGGA [TGCATGCA_site1035] | 7.71 ± 0.52
TATATTATTATATATTGTACTTTTTATATTTGCATT [XGTACX_site2978] | 7.72 ± 0.49
AATTATACGAAATAAAACTTAATAGACAAAAAATTA [CACACA_negctrl_site1384] | 7.54 ± 0.63
TATATCATATAAAACCGTACATACATACTTAATTGT [XGTACX_site6822] | 7.8 ± 0.29
TGTAAATAATATAATAGTACGCATATTTTTATTGAA [XGTACX_site284] | 7.87 ± 0.17
CAAGTATTAATTATGTGTACATATATATATATATAT [XGTACX_site5311] | 9.36 ± 0.23
TGTCCAATTTTTTATCGTACATAATATATAAATAAA [XGTACX_site1705] | 8.01 ± 0.33
CCATTAAGACACATTGCACACGTGCACCCATAGAAA [CACACA_site4388] | 10.79 ± 0.021
ATTATTAAGTTTCACAAGAACATTGTTAACAATTTT [CACACA_negctrl_site1128] | 7.5 ± 0.64
GGTTATAACCCACATGCACACGTAAATAAATATTAT [CACACA_site5992] | 8.77 ± 0.3
AAAAACAAAATTTGGAGTACAGTTATAATATTATTA [XGTACX_site5245] | 8 ± 0.24
ATATAATATTTTAGAGTGCACCGATAACAATAAATA [GTGCAC_site9754] | 10.4 ± 0.17
GTTAATATTTTTGGGGGTACTTAAAAAAAAAAAAAA [XGTACX_site1477] | 9.29 ± 0.26
ATAAAATAAAGGAAAAATATTAAGTTTTAAGAAAAT [CACACA_negctrl_site1066] | 7.6 ± 0.76
ATATTGTTATATGTTTGTACATATTTTTTATATTTT [XGTACX_site6834] | 7.7 ± 0.64

— the supplement of paper PMC11417369
